Data on 40 compounds can be found in PubChem BioAssay (NCI).

About 83,000 compounds went through this panel and 20% of them were active in at least one assay; those are over-represented in the sample as a whole.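 Cells were grown in 96-well plates and exposed to the test compound at a single concentration for 48 hours; results are reported as percent growth, with values below 10 considered active.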 A number with no mark means an inactive call. Calls of active or inactive are those of the source.

The first test deals with MDA-MB-435 melanoma. The test is described as follows: NCI-60 one-dose screen, 48 h (100 = growth as untreated, 0 = no growth, -100 = all killed). The conditions noted are these: 10 µM unless noted.
Take `O=C1N/C(=N/N=C(c2ccccc2)c2ccccc2)S/C1=C\c1ccc(Br)cc1`: the growth was 103%.
As for `N#CC1=C(N)Oc2c(ccc3ccccc23)C1c1cc2ccccc2n2nnnc12` (stereo not given), the growth was -27.7% (active).
Same read-out and setting: for `O=C(NCCN1CCOCC1)c1cncnc1Nc1ccc2c(ccn2Cc2ccccn2)c1` the value was 99.9%.
On the same count and under the same terms, the same measure for `CN1CCN(Cc2ccc(NC(=O)c3cncc(C#Cc4cnc(N)c5ncccc45)c3)cc2Cl)CC1`: 94.2%; for `CC1(C)CC(=O)C2=C(C1)OC(C(=O)c1ccccc1)C2c1cccc(Oc2ccccc2)c1` (stereo not given): 44.5%; for `Cc1ccc2c(c1)CC(O)CC1C(=O)N(CCO)CC(=O)N21` (stereo not given): 106%.
Same read-out and setting: for `O=S(=O)(c1ccc(NCSc2nc3ccccc3s2)cc1)c1ccc(NCSc2nc3ccccc3s2)cc1` the value was 112%; for `Cc1ccc(C(F)(F)F)cc1N1CCN(C(=O)[C@H]2C[C@H]2c2ccc(C(F)(F)F)nc2)CC1`, 103%.
Turning to `CNC(=O)c1cc(Oc2ccc3nc(NC(=O)Nc4ccc(F)cc4F)sc3c2)ccn1`, the growth was 62.5%.
For `CSc1nn2c(-c3cc4cc(Br)ccc4oc3=O)ccnc2c1C#N`, the growth is 101%.
`CCCCCC(C)(O)C(C(=O)O)c1ccccc1` (stereo not given): the growth was 107%.
On the same count and under the same terms, the same measure for `O=C(O)CCCN1C(=O)CSC1=S`: 97.7%; for `COC(=O)c1c(C)nc(C)c2c1C(=O)C(Br)=C(NCCCCO)C2=O`: -25.3% (active); for `COc1ccc(C(=O)/C=C/Nc2cc(-c3ccccc3)nn2-c2ccccc2)cc1`: 99.2%.
For `Cc1ccc(Nc2oc(-c3ccccc3)nc2[P+](c2ccccc2)(c2ccccc2)c2ccccc2)cc1`, the growth is -62.8% (active).
In the case of `CNC1=C([N+](=O)[O-])C(c2ccc(OC)cc2)C(C#N)=C(c2ccc[nH]2)O1` (stereo not given), the growth is 96%.
`COc1ccc(-c2cn(Cc3ccc4c(Br)cc(Br)c(O)c4n3)nn2)cc1`: the growth is 89%.
For the compound `C#Cc1cccc(Nc2nc(Cl)nc3cc(NC(=O)CCl)ccc23)c1`, the growth was -76.7% (active).
On the same count and under the same terms, the same measure for `Cc1cc2nc(C(Cl)Cl)nc(-c3ccccc3)n2n1`: 68.9%; for `O=C(CSc1nnc(-c2cc(-c3ccc(Cl)cc3)nc3ccccc23)n1-c1ccccc1)Nc1ccc(Cl)cc1`: 102%; for `Clc1ccc(C2=Nn3c(nnc3-c3cc(Cl)cc(Cl)c3Cl)SC2)cc1`: -15.6% (active).
On to `C=CC(=O)Nc1ccc2ncnc(Nc3cccc(NS(=O)(=O)CCC)c3Cl)c2c1`, for which the growth is 26.2%.
Still for that read-out and setting: for `C#CCOC(=O)C(N)CSSCC(N)C(=O)O` (stereo not given) the value was 89.1%; for `CC(=O)/C(Br)=C/c1ccc(Br)o1`, 62.4%; for `CSc1nc(N)c2c(n1)NC(c1ccccc1)C1CCc3ccccc3C1=N2` (stereo not given), 55.9%.
On to `Cn1cc(-c2csc(-c3cn(CCO)c4ccc(F)cc34)n2)c2cccnc21`, for which the growth was 1.7% (active).
On the same count and under the same terms, the same measure for `Nc1ncc(-c2ccc3ncnc(N4CCc5cc(F)c(Cl)cc54)c3c2)cn1`: 55.8%; for `C=C(C[n+]1ccccc1)[C@@H]1CC[C@]2(C(=O)OC)CC[C@]3(C)[C@H](CC[C@@H]4[C@@]5(C)CCC(=O)C(C)(C)[C@@H]5CC[C@]43C)[C@@H]12`: 77.6%; for `O=C(CSc1nc(-c2ccccc2)cn1-c1ccc(Cl)cc1)c1ccc([N+](=O)[O-])cc1`: 83.5%.
For the compound `O=CN1N=C(c2cccc(Nc3ccncc3)c2)CC1c1ccc2c(c1)OCO2` (stereo not given), the growth was 92.1%.
The same measure, in the same setting: for `CCN(CC)CCOc1ccc(/C(=C(\C)Cc2ccc(OC)cc2)c2ccc(O)cc2)cc1` the value was -67.8% (active); for `Cc1nc2cccc(NCc3ccc(C(=O)NO)cc3)c2c(=O)n1-c1ccccc1`, 27%; for `COc1ccc(/C=C2/CCc3cc4ccc(OC)cc4[o+]c32)c(O)c1`, 2.85% (active).
On the same count and under the same terms, for `CCCC1Cc2cc(-n3nc(C)c4c3CC(C)(C)CC4=O)cc(NC3CCC(O)CC3)c2C(=O)N1` (stereo not given) the value was 26.8%; for `C#Cc1cccc(Nc2ncnc3ccc(-c4cnc(Cl)c(NS(C)(=O)=O)c4)cc23)c1`, -55.2% (active).
On the same count and under the same terms, the same measure for `O=C1/C(=C/c2cccc(Br)c2)COc2ccc(O)c(O)c21`: -34.7% (active).
For the compound `C=C(C)[C@@H]1CC[C@]2(COC(=O)c3cccnc3)CC[C@]3(C)[C@H](CC[C@@H]4[C@@]5(C)CCCN(C(=O)c6cccnc6)C(C)(C)[C@@H]5CC[C@]43C)[C@@H]12`, the growth is 38.3%.
In the case of `C[C@@H]1N=C(c2ccc(Cl)cc2Cl)Nc2nc3ccccn3c2C1=O`, the growth was -16.6% (active).
The same measure, in the same setting: the same measure for `CCCC[N+]1(C)CCN=C1Cc1ccccc1` (stereo not given): 104%; for `O=C(OCC(O)(CO)C(=O)NC12CC3CC(CC(C3)C1)C2)c1ccc(Cl)cc1` (stereo not given): 101%.

In another test the test system is SW-620 colon. Described as above. The conditions noted are these: 10 µM unless noted.
On to `O=C1N/C(=N/N=C(c2ccccc2)c2ccccc2)S/C1=C\c1ccc(Br)cc1`, for which the growth is 90.7%.
On to `N#CC1=C(N)Oc2c(ccc3ccccc23)C1c1cc2ccccc2n2nnnc12` (stereo not given), for which the growth is 9.58% (active).
The same measure, in the same setting: for `O=C(NCCN1CCOCC1)c1cncnc1Nc1ccc2c(ccn2Cc2ccccn2)c1` the value was 98%; for `CN1CCN(Cc2ccc(NC(=O)c3cncc(C#Cc4cnc(N)c5ncccc45)c3)cc2Cl)CC1`, 2.96% (active).
Regarding `CC1(C)CC(=O)C2=C(C1)OC(C(=O)c1ccccc1)C2c1cccc(Oc2ccccc2)c1` (stereo not given), the growth was 54.2%.
As for `Cc1ccc2c(c1)CC(O)CC1C(=O)N(CCO)CC(=O)N21` (stereo not given), the growth is 106%.
Same read-out and setting: the same measure for `O=S(=O)(c1ccc(NCSc2nc3ccccc3s2)cc1)c1ccc(NCSc2nc3ccccc3s2)cc1`: 100%.
Same read-out and setting: the same measure for `Cc1ccc(C(F)(F)F)cc1N1CCN(C(=O)[C@H]2C[C@H]2c2ccc(C(F)(F)F)nc2)CC1`: 105%; for `CNC(=O)c1cc(Oc2ccc3nc(NC(=O)Nc4ccc(F)cc4F)sc3c2)ccn1`: 99.9%; for `CSc1nn2c(-c3cc4cc(Br)ccc4oc3=O)ccnc2c1C#N`: 103%.
Consider `CCCCCC(C)(O)C(C(=O)O)c1ccccc1` (stereo not given), for which the growth is 102%.
Same read-out and setting: the same measure for `O=C(O)CCCN1C(=O)CSC1=S`: 114%; for `COC(=O)c1c(C)nc(C)c2c1C(=O)C(Br)=C(NCCCCO)C2=O`: 67.8%.
In the case of `COc1ccc(C(=O)/C=C/Nc2cc(-c3ccccc3)nn2-c2ccccc2)cc1`, the growth is 84.2%.
Still for that read-out and setting: the same measure for `Cc1ccc(Nc2oc(-c3ccccc3)nc2[P+](c2ccccc2)(c2ccccc2)c2ccccc2)cc1`: -48.2% (active); for `CNC1=C([N+](=O)[O-])C(c2ccc(OC)cc2)C(C#N)=C(c2ccc[nH]2)O1` (stereo not given): 104%.
With `COc1ccc(-c2cn(Cc3ccc4c(Br)cc(Br)c(O)c4n3)nn2)cc1`, the growth was 75.4%.
Still for that read-out and setting: for `C#Cc1cccc(Nc2nc(Cl)nc3cc(NC(=O)CCl)ccc23)c1` the value was -77.8% (active); for `Cc1cc2nc(C(Cl)Cl)nc(-c3ccccc3)n2n1`, 29.6%.
`O=C(CSc1nnc(-c2cc(-c3ccc(Cl)cc3)nc3ccccc23)n1-c1ccccc1)Nc1ccc(Cl)cc1`: the growth was 106%.
On to `Clc1ccc(C2=Nn3c(nnc3-c3cc(Cl)cc(Cl)c3Cl)SC2)cc1`, for which the growth was 19.1%.
In the case of `C=CC(=O)Nc1ccc2ncnc(Nc3cccc(NS(=O)(=O)CCC)c3Cl)c2c1`, the growth was 74.4%.
Still for that read-out and setting: the same measure for `C#CCOC(=O)C(N)CSSCC(N)C(=O)O` (stereo not given): 85%; for `CC(=O)/C(Br)=C/c1ccc(Br)o1`: 15.4%.
Regarding `CSc1nc(N)c2c(n1)NC(c1ccccc1)C1CCc3ccccc3C1=N2` (stereo not given), the growth was 67.7%.
With `Cn1cc(-c2csc(-c3cn(CCO)c4ccc(F)cc34)n2)c2cccnc21`, the growth is 29.8%.
As for `Nc1ncc(-c2ccc3ncnc(N4CCc5cc(F)c(Cl)cc54)c3c2)cn1`, the growth is 66.4%.
Still for that read-out and setting: for `C=C(C[n+]1ccccc1)[C@@H]1CC[C@]2(C(=O)OC)CC[C@]3(C)[C@H](CC[C@@H]4[C@@]5(C)CCC(=O)C(C)(C)[C@@H]5CC[C@]43C)[C@@H]12` the value was 89%.
In the case of `O=C(CSc1nc(-c2ccccc2)cn1-c1ccc(Cl)cc1)c1ccc([N+](=O)[O-])cc1`, the growth was 73.8%.
The same measure, in the same setting: for `O=CN1N=C(c2cccc(Nc3ccncc3)c2)CC1c1ccc2c(c1)OCO2` (stereo not given) the value was 102%.
Take `CCN(CC)CCOc1ccc(/C(=C(\C)Cc2ccc(OC)cc2)c2ccc(O)cc2)cc1`: the growth was -25.2% (active).
Still for that read-out and setting: for `Cc1nc2cccc(NCc3ccc(C(=O)NO)cc3)c2c(=O)n1-c1ccccc1` the value was 7.22% (active); for `COc1ccc(/C=C2/CCc3cc4ccc(OC)cc4[o+]c32)c(O)c1`, 11.9%.
Same read-out and setting: for `CCCC1Cc2cc(-n3nc(C)c4c3CC(C)(C)CC4=O)cc(NC3CCC(O)CC3)c2C(=O)N1` (stereo not given) the value was 20.4%; for `C#Cc1cccc(Nc2ncnc3ccc(-c4cnc(Cl)c(NS(C)(=O)=O)c4)cc23)c1`, 2.56% (active).
Same read-out and setting: the same measure for `O=C1/C(=C/c2cccc(Br)c2)COc2ccc(O)c(O)c21`: -25.1% (active); for `C=C(C)[C@@H]1CC[C@]2(COC(=O)c3cccnc3)CC[C@]3(C)[C@H](CC[C@@H]4[C@@]5(C)CCCN(C(=O)c6cccnc6)C(C)(C)[C@@H]5CC[C@]43C)[C@@H]12`: 32.2%; for `C[C@@H]1N=C(c2ccc(Cl)cc2Cl)Nc2nc3ccccn3c2C1=O`: 25.2%.
Turning to `CCCC[N+]1(C)CCN=C1Cc1ccccc1` (stereo not given), the growth is 98.4%.
Still for that read-out and setting: for `O=C(OCC(O)(CO)C(=O)NC12CC3CC(CC(C3)C1)C2)c1ccc(Cl)cc1` (stereo not given) the value was 103%.
